10 molecules from PubChem BioAssay (NCI) can be followed below.

About 83,000 compounds went through this panel and 20% of them were active in at least one assay; those are over-represented in the sample as a whole.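 96-well plates, one dose, 48 hours. Percent growth reported; active if below 10.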 Unmarked numbers belong to inactive results. Calls of active or inactive are those of the source.

Some test systems named below: SR leukemia; RPMI-8226 leukemia; OVCAR-8 ovarian; OVCAR-5 ovarian; OVCAR-4 ovarian; SK-OV-3 ovarian; IGROV1 ovarian; OVCAR-3 ovarian; NCI/ADR-RES ovarian; T-47D breast; MDA-MB-435 melanoma; SW-620 colon; MCF7 breast; HCT-116 colon; HCC-2998 colon; KM12 colon; BT-549 breast.
Assay in all cases: NCI-60 one-dose screen, 48 h (100 = growth as untreated, 0 = no growth, -100 = all killed)
Holding throughout (settings): 10 µM unless noted

For the molecule `CCCNC(=O)Oc1ccc(/C(=C(/C)Cc2ccc(OC)cc2)c2ccc(OCCN3CCCCC3)cc2)cc1`, the growth with SR leukemia is 3.39% (active); in the assay on RPMI-8226 leukemia, 77.5%; in the assay on OVCAR-8 ovarian, 91.1%; with OVCAR-5 ovarian it was 94.9%; in the assay with OVCAR-4 ovarian, 87.3%; with SK-OV-3 ovarian, 90.2%. The growth in the assay with IGROV1 ovarian is 98.4%; in the assay on OVCAR-3 ovarian it was 88.6%; in the assay with NCI/ADR-RES ovarian, 84.4%; with T-47D breast, 45.4%; in the assay with MDA-MB-435 melanoma, 92.5%; with SW-620 colon it was 90.4%. Also, the growth was 31.8% in the assay with MCF7 breast, 73% in the assay on HCT-116 colon, 84.6% in the assay on HCC-2998 colon and 94% in the assay on KM12 colon.

As to `CC(=O)CC(=O)OC/C=C(/C)CCC=C(C)C`, the growth in the assay with SR leukemia was 92.2%; with RPMI-8226 leukemia, 112%; with OVCAR-8 ovarian, 103%; in the assay on OVCAR-5 ovarian, 100%; in the assay on OVCAR-4 ovarian, 113%; in the assay on SK-OV-3 ovarian, 111%. Moreover, the growth with IGROV1 ovarian was 116%; in the assay with OVCAR-3 ovarian, 110%; in the assay on NCI/ADR-RES ovarian it was 102%; in the assay with T-47D breast it was 123%; with BT-549 breast it was 102%; in the assay on MDA-MB-435 melanoma it was 114%. For the same molecule, the growth is 105% in the assay with SW-620 colon; 99.6% in the assay on MCF7 breast; 98.9% in the assay with HCT-116 colon; 97.2% in the assay with HCC-2998 colon; 105% in the assay with KM12 colon.

As for `COc1ccc2c(c1)cn1c3ccc(O)cc3[nH]c(=O)c21`, the growth was 3.4% (active) with SR leukemia; -20.2% (active) in the assay with RPMI-8226 leukemia; 15% with OVCAR-8 ovarian; 18.7% in the assay with OVCAR-5 ovarian; 28.6% in the assay on OVCAR-4 ovarian; 11.3% in the assay with SK-OV-3 ovarian. Moreover, the growth in the assay on IGROV1 ovarian is 13.2%; in the assay with OVCAR-3 ovarian, -21.9% (active); in the assay with NCI/ADR-RES ovarian it was 1.78% (active); in the assay on T-47D breast, 37.2%; with MDA-MB-435 melanoma it was 1.04% (active); in the assay on SW-620 colon, 8.4% (active). For the same molecule, the growth with MCF7 breast is -4.36% (active); with HCT-116 colon, -85.4% (active); in the assay on KM12 colon, 9.45% (active).

`CCC(CCCN1C(=O)c2ccccc2C1=O)Nc1cc(OC)cc2c(C)ccnc12` (centres undefined): the growth was 54.9% in the assay on SR leukemia; 96% in the assay on RPMI-8226 leukemia; 98.7% in the assay with OVCAR-8 ovarian; 99.9% in the assay on OVCAR-5 ovarian; 73.8% in the assay with OVCAR-4 ovarian; 100% in the assay on SK-OV-3 ovarian. Also, the growth with IGROV1 ovarian is 137%; in the assay with OVCAR-3 ovarian it was 99.1%; in the assay with NCI/ADR-RES ovarian, 121%; with T-47D breast it was 85.9%; in the assay on BT-549 breast, 78.7%; with MDA-MB-435 melanoma, 99.2%. Moreover, the growth with SW-620 colon was 85.6%; in the assay with MCF7 breast, 91.5%; with HCT-116 colon, 98%; in the assay on HCC-2998 colon, 69%; in the assay on KM12 colon it was 102%.

For the molecule `COC(=O)C(C)[C@H]1CC[C@@H]2[C@]1(C)CC=C1[C@]23C=C[C@]2(C[C@@H](OC(C)=O)CC[C@]12C)C(C(=O)OC)C3C(=O)OC` (some centres undefined), the growth with SR leukemia was 55.8%; with RPMI-8226 leukemia, 60.8%; in the assay on OVCAR-8 ovarian it was 95.7%; in the assay with OVCAR-5 ovarian it was 109%; with OVCAR-4 ovarian, 85.7%; in the assay on SK-OV-3 ovarian, 111%. The growth is 98.2% with IGROV1 ovarian; 86.4% with OVCAR-3 ovarian; 94.3% in the assay on NCI/ADR-RES ovarian; 78.2% with T-47D breast; 95.1% with MDA-MB-435 melanoma; 102% in the assay with SW-620 colon. For the same molecule, the growth was 83.9% with MCF7 breast, 63.7% in the assay on HCT-116 colon, 91.4% in the assay with HCC-2998 colon and 92.5% with KM12 colon.

On to `CC(=O)Nc1nc(C)c(C(=O)NN)s1`, for which the growth is 107% in the assay with SR leukemia; 120% in the assay on RPMI-8226 leukemia; 111% with OVCAR-8 ovarian; 100% in the assay with OVCAR-5 ovarian; 118% in the assay on OVCAR-4 ovarian; 102% in the assay on SK-OV-3 ovarian. In addition, the growth is 95% with IGROV1 ovarian; 104% in the assay with OVCAR-3 ovarian; 98.6% with NCI/ADR-RES ovarian; 85.9% in the assay on T-47D breast; 137% in the assay on MDA-MB-435 melanoma; 97.4% in the assay with SW-620 colon. The results for the growth in the assay with HCT-116 colon, in the assay on HCC-2998 colon and with KM12 colon were 94.7%, 84.2% and 102%, respectively.

As to `CCS(=O)(=O)N[C@@H]1O[C@H](COC(C)=O)C(OC(C)=O)[C@H](OC(C)=O)C1OC(C)=O` (some centres undefined), the growth was 104% in the assay on SR leukemia; 105% with RPMI-8226 leukemia; 98.6% in the assay on OVCAR-8 ovarian; 98.8% in the assay on OVCAR-5 ovarian; 102% with OVCAR-4 ovarian; 97.3% in the assay with SK-OV-3 ovarian. The growth with IGROV1 ovarian is 106%; in the assay on OVCAR-3 ovarian, 101%; with NCI/ADR-RES ovarian, 108%; with T-47D breast it was 90.7%; with MDA-MB-435 melanoma, 103%; in the assay on MCF7 breast it was 103%. In addition, the figures for the growth in the assay with HCT-116 colon and in the assay on KM12 colon were 95.3% and 106%, respectively.

For `CC(O)CCC(C)[N+](=O)[O-]` (centres undefined), the growth in the assay on SR leukemia was 95.8%; with RPMI-8226 leukemia it was 101%; with OVCAR-8 ovarian, 104%; with OVCAR-5 ovarian, 102%; in the assay on OVCAR-4 ovarian it was 103%; with SK-OV-3 ovarian it was 101%. The growth is 105% in the assay on IGROV1 ovarian; 108% in the assay on OVCAR-3 ovarian; 111% in the assay with NCI/ADR-RES ovarian; 103% in the assay on T-47D breast; 106% with BT-549 breast; 104% with SW-620 colon. Besides, the growth in the assay with MCF7 breast was 101%; in the assay with HCT-116 colon, 109%; with HCC-2998 colon it was 126%; with KM12 colon, 103%.

Take `CCCCCCC(C)N(CC(C)(C)O)C(=O)c1ccc([N+](=O)[O-])cc1` (centres undefined): the growth in the assay on SR leukemia is 89.5%; in the assay with RPMI-8226 leukemia, 96%; in the assay on OVCAR-8 ovarian, 101%; in the assay with OVCAR-5 ovarian, 106%; in the assay with OVCAR-4 ovarian it was 108%; in the assay on SK-OV-3 ovarian it was 96.3%. The growth is 88.1% in the assay on IGROV1 ovarian; 113% in the assay on OVCAR-3 ovarian; 85.7% in the assay with NCI/ADR-RES ovarian; 88.2% in the assay with T-47D breast; 99% in the assay on BT-549 breast; 104% with MDA-MB-435 melanoma. In addition, the growth in the assay with MCF7 breast was 97.6%; in the assay on HCT-116 colon, 91.3%; in the assay on HCC-2998 colon, 115%; with KM12 colon, 103%.

Take `C=CN(C)S(C)(=O)=O`: the growth with SR leukemia was 14.2%; in the assay with RPMI-8226 leukemia, 16.8%; in the assay on OVCAR-8 ovarian it was 34.8%; with OVCAR-5 ovarian, 90.9%; with OVCAR-4 ovarian, 70.4%; with SK-OV-3 ovarian, 13.8%. Further, the growth was 51.5% in the assay with IGROV1 ovarian; -14.1% (active) with OVCAR-3 ovarian; 20.1% in the assay on NCI/ADR-RES ovarian; 16.8% in the assay with T-47D breast; 46.8% in the assay with BT-549 breast; -35.4% (active) with MDA-MB-435 melanoma. Besides, the growth in the assay on SW-620 colon is 19.9%; in the assay with MCF7 breast, 4.56% (active); with HCT-116 colon it was 19.7%; in the assay on HCC-2998 colon, 53%; in the assay with KM12 colon it was 33.6%.
